# Inconclusive results are not listed. A call without a number means that no potency is given here. Calls of active or inactive are those of the source. Calls come from the whole dose curve.
# Test: p53 small molecule agonists, cell-based qHTS assay: qHTS cell viability counter screen (AID 1963581); note: nearly all actives have a fitted effect of over 45% in size
# Settings: p53RE-bla HCT-116 viability, ATP luminescence, 16 h; series mostly up to 66 µM
# Text: National Center for Advancing Translational Sciences [NCATS]
# Division of Preclinical Innovation [DPI]
# U.S. Environmental Protection Agency [EPA]
# National Institutes of Environmental Health Sciences [NIEHS]
# National Toxicology Program [NTP]
# U.S. Food and Drug Administration [FDA]
# p53, a tumor suppressor protein, is activated following cellular insult, including DNA damage and other cellular stresses. The activation of p53 regulates cell fate by inducing DNA repair, cell cycle arrest, apoptosis, or cellular senescence. The activation of p53, therefore, is a good indicator of DNA damage and other cellular stresses. The CellSensor p53RE-bla HCT-116 cell line (Invitrogen) contains a stably integrated beta-lactamase reporter gene under control of the p53 response elements. The activation of the reporter gene under culture conditions can be detected by fluorescence intensity. This cell line was used to screen the Tox21 compound library in a 1536-well plate format and to identify agonists that activate the p53 signaling pathway. The cytotoxicity of the Tox21 compound library against the p53 RE-bla HCT-116 cell line was tested in parallel by measuring the intra cellular ATP content in the same wells.
# Tox21 Assay Protocol Summary:
# The p53RE-bla cells were dispensed at 4,000 cells/5 ul/well in 1536-well black wall/clear bottom plates using a Multidrop dispenser. After the assay plates were incubated at a 37 C/5% CO2 incubator for 5 hours, 23 nL of compounds dissolved in DMSO, positive controls or DMSO only was transferred to the assay plate by a pin tool. The plates were incubated at 37 C for 16 hours. After 1 uL of LiveBLAzerTM B/G FRET substrate was added using a Flying Reagent Dispenser, the plates were incubated at room temperature for 2 hours, and fluorescence intensity was measured by an Envision plate reader. For cell viability readout that measures cytotoxicity, 4 ul/well of CellTiter-Glo reagent was added into the assay plates using a Flying Reagent Dispenser. After 30 min incubation at room temperature, the luminescence intensity in the plates was measured using a ViewLux plate reader.
# Potency is the fitted concentration of half-maximal effect.
SMILES,Potency,"activity change, negative = cytotoxicity"
CCN(CCC#N)c1ccc(N=Nc2ccc([N+](=O)[O-])cc2)cc1,inactive,
Nc1[nH]c(=O)ncc1F,inactive,
C/C(=N\[Si](C)(C)C)O[Si](C)(C)C,inactive,
C/C=C\C/C=C/CCCCCCCCOC(C)=O,inactive,
CCCCCCC(O)CO (stereo not given),inactive,
CCCCCCCC[N+](CCCCCCCC)(CCCCCCCC)CCCCCCCC,4.57 µM (active),
C=CCOc1c(Br)cc(C(C)(C)c2cc(Br)c(OCC=C)c(Br)c2)cc1Br,inactive,
O=C(CCC1CCN(Cc2ccccc2)CC1)c1ccc2c(c1)NCCCC2,inactive,
Nc1cccc(S(=O)(=O)c2cccc(N)c2)c1,inactive,
NNc1nc(-c2ccc([N+](=O)[O-])cc2)cs1,inactive,
Cn1c(=O)c2c(ncn2CC(O)CO)n(C)c1=O (stereo not given),inactive,
CCCCCCC(CCCCCCCCCCC(=O)OCC(COC(C)=O)OC(C)=O)OC(C)=O (stereo not given),inactive,
Nc1ccc(C(=O)Oc2ccccc2)c(O)c1,inactive,
CO[Si](CCC1CCC2OC2C1)(OC)OC (stereo not given),inactive,
O=C(O)CCCc1c[nH]c2ccccc12,inactive,
NC(=O)NC(=O)Cc1ccccc1,inactive,
O=C(CCCl)NCCc1ccccc1,inactive,
S=c1[nH][nH]c(=S)s1,inactive,
CN(C)c1ccc(C(c2ccccc2)c2ccc(N(C)C)cc2)cc1,inactive,
CC[N+](CC)(CC)CCOc1cccc(OCC[N+](CC)(CC)CC)c1OCC[N+](CC)(CC)CC,inactive,

SMILES,Potency,"activity change, negative = cytotoxicity"
O=C(O)Cc1csc(-c2ccc(Cl)cc2)n1,inactive,
Oc1c(I)cc(I)c2cccnc12,inactive,
CCCCCc1ccc(Cl)cc1,inactive,
CN1[C@@H]2CC[C@H]1CC(OC(=O)C(O)c1ccccc1)C2 (stereo not given in full),inactive,
C#CCN[C@@H]1CCc2ccccc21,inactive,
CO[C@@]1(NC(=O)CSCC#N)C(=O)N2C(C(=O)O)=C(CSc3nnnn3C)CS[C@@H]21,inactive,
Cc1ccc(C=O)s1,inactive,
CN(C(=O)C(Cl)Cl)c1ccc(OC(=O)c2ccco2)cc1,inactive,
C=CCCCCCCCCC=O,inactive,
O=C(O)P(=O)(O)O,inactive,
CCCCS(=O)(=O)N[C@@H](Cc1ccc(OCCCCC2CCNCC2)cc1)C(=O)O,inactive,
Cc1cccc2nccnc12,inactive,
CCCCCCCCCCOc1cc2c(=O)c(C(=O)OCC)c[nH]c2cc1OCC,,-13% [at 5.99 µM] (inactive)
CCOC(=O)C1=NOC(c2ccccc2)(c2ccccc2)C1,inactive,
COc1cc(C(=O)NCCCCCC(=O)O)cc(OC)c1OC,inactive,
CN(C)CC/C=C1/c2ccccc2COc2ccc(CC(=O)O)cc21,inactive,
O=C(O)C(Cc1cc(I)c(O)c(I)c1)c1ccccc1 (stereo not given),inactive,
CCCCCCCCSCc1cc(C)c(O)c(CSCCCCCCCC)c1,inactive,
Nc1nc(N)c(-c2ccccc2)s1,inactive,
CCC(=O)O[C@]1(C(=O)COC)[C@@H](C)C[C@H]2[C@@H]3CCC4=CC(=O)C=C[C@]4(C)C3(F)[C@@H](O)C[C@@]21C (stereo not given in full),inactive,
